Results taken from PubChem BioAssay (EPA / NIEHS).
Inconclusive results are not listed. Calls of active or inactive are those of the source. How the source made its calls: active means hit-call score of the fitted dose curve at least 0.9, where 1 is the maximum; inconclusive means response in the unintended direction; inactive means score below 0.9.

The compounds below were run on Broad substrate specificity ATP-binding cassette transporter ABCG2 (Homo sapiens) (UniProt Q9UNQ0) (assay: CLD_ABCG2_48hr: CellzDirect (CLD) Gene Expression Assay for ABC Transporter (ABCG2) at 48 hours (AID 2283704);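 on AC50: potency for induction of ABCG2 mRNA above the DMSO baseline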).
Chain of Broad substrate specificity ATP-binding cassette transporter ABCG2 (Homo sapiens) (Q9UNQ0 whole entry, looked up): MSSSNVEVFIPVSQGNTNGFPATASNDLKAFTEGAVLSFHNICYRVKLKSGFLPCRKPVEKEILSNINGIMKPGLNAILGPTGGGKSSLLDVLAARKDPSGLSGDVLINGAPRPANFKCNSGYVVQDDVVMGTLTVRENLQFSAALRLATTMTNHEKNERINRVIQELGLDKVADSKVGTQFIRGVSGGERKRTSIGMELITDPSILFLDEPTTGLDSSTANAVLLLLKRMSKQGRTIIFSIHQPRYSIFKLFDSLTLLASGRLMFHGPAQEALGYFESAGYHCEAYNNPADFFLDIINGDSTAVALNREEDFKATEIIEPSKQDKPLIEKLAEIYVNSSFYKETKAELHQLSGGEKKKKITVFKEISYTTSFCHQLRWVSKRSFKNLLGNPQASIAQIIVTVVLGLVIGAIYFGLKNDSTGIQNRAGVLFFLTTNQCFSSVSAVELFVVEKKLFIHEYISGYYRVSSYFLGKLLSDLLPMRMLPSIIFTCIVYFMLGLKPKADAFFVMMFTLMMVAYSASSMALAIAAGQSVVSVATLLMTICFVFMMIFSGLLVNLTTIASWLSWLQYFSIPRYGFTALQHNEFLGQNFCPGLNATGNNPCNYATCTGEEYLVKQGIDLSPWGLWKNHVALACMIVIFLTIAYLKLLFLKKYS
In short: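 ABCG2 transcript measured at 48 h by quantitative nuclease protection (chemiluminescent) and fitted for increase relative to 0.2% DMSO. Hepatocyte cultures from separate donors got fresh compound daily over two days; morphology annotated cytotoxicity.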
For `CCCCC(CC)CN1C(=O)C2C3C=CC(C3)C2C1=O` (stereo not given), the outcome was “inactive”.
In the case of `CC(C)(C)[C@@H](O)[C@@H](Cc1ccc(Cl)cc1)n1cncn1`, the outcome is reported as “inactive”.
For `CCOC(=O)NCCOc1ccc(Oc2ccccc2)cc1`, the outcome was “inactive”.
With `S=C(S)NCCNC(=S)S.[Mn+2].[S-]C([S-])=NCCN=C([S-])[S-].[Zn+2]` the AC50 was 3.67 µM (active).

The compounds below were run on glucuronosyltransferase (UGT1A1), UGT1A1 (gene 54658) (assay: CLD_UGT1A1_48hr: CellzDirect (CLD) Gene Expression Assay for glucuronosyltransferase (UGT1A1) at 48 hours (AID 2283709);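 further: actives increase expression relative to DMSO so potency refers to induction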).
In short: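 Quantitative nuclease protection assay (chemiluminescent) for UGT1A1 mRNA at 48 h in human hepatocyte cultures from two donors, redosed daily with fresh solutions. Induction fitted relative to 0.2% DMSO; phase-contrast morphology annotated cytotoxicity.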
In the case of `COC(=O)CSc1cc(N=c2sc(=O)n3n2CCCC3)c(F)cc1Cl`, the AC50 is reported as 5.72 µM (active).
`COc1nc(C)nc(NC(=O)NS(=O)(=O)c2ccccc2OCCCl)n1` was tested, and the outcome was “inactive”.
`CCCCC(CC)CN1C(=O)C2C3C=CC(C3)C2C1=O` (stereo not given) was tested, and the outcome was “inactive”.
With `CC(C)(C)[C@@H](O)[C@@H](Cc1ccc(Cl)cc1)n1cncn1` the outcome was “inactive”.
`CCCCOCCOCCOCc1cc2c(cc1CCC)OCO2` was tested, and the AC50 was 2.22 µM (active).
In the case of `CCN(CC)C(=O)c1cccc(C)c1`, the outcome is reported as “inactive”.
For `COC(=O)c1cccc(C)c1S(=O)(=O)NC(=O)Nc1nc(OCC(F)(F)F)nc(N(C)C)n1`, the outcome was “inactive”.
In the case of `CCCCC(CC)COC(=O)c1ccccc1C(=O)O` (stereo not given), the outcome is reported as “inactive”.
`CN(C)C(=O)Nc1ccc(Cl)c(Cl)c1` was tested, and the outcome was “inactive”.
In the case of `CCOC(=O)NCCOc1ccc(Oc2ccccc2)cc1`, the AC50 is reported as 20 µM (active).
For `O=C(Nc1ccc([N+](=O)[O-])cc1Cl)c1cc(Cl)ccc1O`, the outcome was “inactive”.
For `CCCCOC(=O)[C@@H](C)Oc1ccc(Oc2ccc(C(F)(F)F)cn2)cc1`, the outcome was “inactive”.
`CCCCCCC(C)OC(=O)COc1nc(F)c(Cl)c(N)c1Cl` (stereo not given) was tested, and the outcome was “inactive”.
With `CCN(Cc1c(F)cccc1Cl)c1c([N+](=O)[O-])cc(C(F)(F)F)cc1[N+](=O)[O-]` the outcome was “inactive”.
For `CCCN(CCC)c1c([N+](=O)[O-])cc(C(F)(F)F)c(N)c1[N+](=O)[O-]`, the AC50 was 3.96 µM (active).
With `c1ccc2[nH]c(-c3cscn3)nc2c1` the outcome was “inactive”.
